# Bioassay records: PubChem, National Center for Advancing Translational Sciences (NCATS)
# PI5P4Ka inh – inhibitors of human PI5P4K alpha. actives 1.2% (n = 330,000). max response, %. PI5P4Kalpha enzyme, ADP-Glo luminescence, 60 min; active compounds read low. AID 652105; active = max response of -50% or lower; inconclusive = between -30% and -50%; inactive = -30% or higher; also: value at the top dose of about 77 µM
# Target sequence (P48426 whole entry, looked up): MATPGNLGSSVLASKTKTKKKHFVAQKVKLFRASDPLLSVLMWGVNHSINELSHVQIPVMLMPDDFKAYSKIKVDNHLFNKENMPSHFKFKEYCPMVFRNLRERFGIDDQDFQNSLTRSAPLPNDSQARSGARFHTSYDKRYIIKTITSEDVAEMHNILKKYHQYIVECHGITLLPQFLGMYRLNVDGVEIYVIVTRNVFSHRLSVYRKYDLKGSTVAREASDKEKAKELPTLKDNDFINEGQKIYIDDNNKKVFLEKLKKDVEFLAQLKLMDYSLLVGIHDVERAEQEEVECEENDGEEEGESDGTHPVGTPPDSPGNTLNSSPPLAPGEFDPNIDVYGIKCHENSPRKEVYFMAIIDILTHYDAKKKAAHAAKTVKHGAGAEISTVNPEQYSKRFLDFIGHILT
#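 Human PI5P4Kalpha with substrate in 0.038 M HEPES pH 7.4, 0.28 mM EGTA, 0.1% CHAPS, 5% DMSO; reaction started with 5 microM ATP (final), 60 min at room temperature. ADP formed read by ADP-Glo luminescence.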
# USP2a block – inhibitors of human ubiquitin-specific protease USP2a | USP2 core, Ub-CHOP2 coupled fluorogenic reporter, 485/531 | Potency, µM (titrated, usually from 38.3 µM), inactives show at the highest dose activity change, negative = inhibition, most hits filed as inhibitors | actives 0.01% (n = 330,000) | AID 463254;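 also: potency is read from the fitted curve at half-maximal effect; plate controls were DMSO wells for no effect and full inhibition by NEM control for full effect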
#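 Deubiquitinase activity read as fluorescence (485/531 nm) after Ub-CHOP2 cleavage activates the enterokinase reporter on its substrate; USP2 core 10nM, Ub-CHOP2 and substrate 25nM each, 30min compound preincubation then 60min RT; data normalized to NEM, curves fitted.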
# USP1-UAF1 inh – inhibitors of human USP1/UAF1 deubiquitinase. O94782. Potency, µM (titrated, usually from 57.1 µM), without a hit: at the highest dose activity change, negative = inhibition, most hits filed as inhibitors. actives 0.23% (n = 390,000). recombinant USP1/UAF1, Ub-Rhodamine cleavage fluorescence; also: potency is read from the fitted curve at half-maximal effect; nearly all actives have a fitted effect of over 60% in size
#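 In this screen, compounds sit with the deubiquitinase complex (1nM) for 15 min at room temperature before Ub-Rho is added at 150nM final. Fluorescence rise is then followed for 6 reads every 60 seconds.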
# PLK1 PBD block – blocks phosphopeptide binding to human PLK1 polo-box domain; Plk1 PBD binding of FITC phosphopeptide, fluorescence polarization; Potency, µM, without a hit: max response, negative = inhibition, actives largely listed as inhibitors; actives 2.8% (n = 360,000); AID 720504; also: potency is read from the fitted curve at half-maximal effect; series mostly up to about 57 µM; nearly all actives have a fitted effect of over 65% in size
# WRN inhibitor – blocks human WRN helicase. AID 651768. WRN helicase unwinding, fluorescent forked duplex, kinetic. Potency, µM (series often up to 114 µM), for inactives: at the top dose activity change, negative = inhibition, usual class: inhibitors. actives 0.46% (n = 360,000); also: potency is read from the fitted curve at half-maximal effect; nearly all actives have a fitted effect of over 55% in size
#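 WRN at 20 nM final preincubated with compound 15 min at room temperature; reaction started with 100 nM fluorophore/quencher forked duplex oligonucleotide and 2 mM ATP final. Unwinding followed kinetically by red fluorescence (ex 525, em 598 nm).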
# * marks the source's active call; other numbers are inactive results; ? = inconclusive; · = no result given; [ ] = remark or other dose. Most compounds without a hit are left out; they make up all but 3.3% or so of the library. Unless noted, calls follow the shape of the dose curve; as a rule, active = well fitted curve in the direction sought with a large enough effect; inconclusive = small, poorly fitted or top-dose-only effect, or another doubt; inactive = no such curve, though single readings can be large; an effect the other way counts as inactive or inconclusive. Unless noted, % is scaled to controls: 0 for no effect and ±100 for the full control effect.
SMILES,PI5P4Ka inh,USP2a block,USP1-UAF1 inh,PLK1 PBD block,WRN inhibitor
CC(=O)Nc1ccc(NC(=O)CCS(=O)(=O)c2ccc3c(c2)CC(=O)N3C)cc1,·,·,-4.1%,·,·
COc1ccccc1NS(=O)(=O)c1ccc(C(N)=O)cc1,6.6,-0.7%,-0.4%,23.8µM*,6.7%[57.1 µM]
CCc1ccc(S(=O)(=O)c2nnn3c2nc(NCCc2ccccc2)c2sccc23)cc1,·,·,-18.0%,·,·
COc1ccc(-c2cc(C(=O)Nc3cc(C)on3)no2)cc1OC,-3.7,5.1%,-10.4%,-4.3%,2.6%
Nn1c(SCC(=O)Nc2cccnc2Cl)nnc1-c1ccccc1,?,1.8%,-0.2%,4.74µM*,?
C/C(=N\NC(=O)CN(c1ccccc1Br)S(C)(=O)=O)c1cccs1,-24.8,1.3%,?,26.7µM*,-12.3%
Cc1oc2ncnc(N3CCCCC3)c2c1C(=O)NCC1CCN(Cc2ccccc2F)CC1,·,·,-11.7%,·,·
COc1ccccc1OCC(=O)Sc1ccc(C)cc1,·,1.6%,-7.9%,2.99µM*,?
O=C(COc1ccc(Br)cc1)Nc1nnc(-c2cccnc2)s1,-1.3,-0.7%,-7.6%,29.9µM*,10.2%
CCCCn1c(=S)[nH]c2c(=O)n(C)c(=O)n(C)c21,-73.1*,·,-14.0%,-6.2%,1.9%
COc1cc(NC(=O)C2CCN(S(=O)(=O)c3ccc(N4CCCC4=O)cc3)CC2)cc(OC)c1,-4.8,2.7%,-25.6%,29.9µM*,-6.7%
COc1cccc(/C=C2\SC(=S)N(N3C(=O)CCCC3=O)C2=O)c1,4.9,1.8%,-27.0%,-14.9%,-1.2%
Cn1c(=O)[nH]c(=O)c2c1[nH]c(=S)n2Cc1ccc(Cl)cc1,-91.6*,4.4%,-8.3%,11.9µM*,-5.9%
Cc1oc(C)c2c(=O)cc(-c3ccc4c(c3)OCO4)cc(OC(=O)c3ccccc3Br)c12,·,·,-8.0%,·,·
CCc1cccc2c1NC(=O)[C@]21[C@@H]2C(=O)N(Cc3ccccc3)C(=O)[C@@H]2[C@@H]2CCCN21,-51.5*,1.3%,-14.5%,-6.6%,-12.1%[57.1 µM]
COc1c(Cl)cc(-c2noc(C)c2C(=O)NCc2ccccc2)cc1Cl,8.5,0.9%,-13.3%,29.9µM*,0.1%
N#CC1=C2SCN(C3CCCCC3)CN2C(=O)CC1c1ccc(Br)cc1 (centres undefined),·,·,-21.8%,·,·
C[C@@H]1CN([C@H](C)CO)C(=O)CCCn2nncc2CO[C@@H]1CN(C)S(=O)(=O)c1ccc2c(c1)OCCCO2,-1.8,·,-19.5%,-14.3%,0.3%
Cc1c(Cl)cccc1Nc1n[nH]c(=S)s1,-88.0*,·,-12.2%,?,-12.0%
Cc1cc(C(=O)O)ccc1-c1ccc(/C=C2\SC(=O)N(CC(=O)Nc3ccc4c(c3)OCO4)C2=O)o1,·,13.5%,·,·,·
COc1cc(C2c3c(oc4ccccc4c3=O)C(=O)N2c2nnc(C(C)C)s2)cc(OC)c1OC (centres undefined),·,·,-22.4%,·,·
O=C(CCl)c1ccc2c(c1)CCN2C(=O)C1CCCCC1,-1.4,-1.3%,-15.6%,0.752µM*,?
O=C(O)CCC(=O)Nc1ccc(NC(=O)c2ccc(Cl)cc2Cl)c(Cl)c1,-9.0,-1.9%,-3.4%,21.2µM*,0.7%[57.1 µM]
COc1ccc(CCNC(=S)Nc2ccc(OC)cc2)cc1,-7.3,-8.7%,-27.4%,21.2µM*,5.0%
COCCNC(=O)Cn1cc(C(=S)N2CCOCC2)c2ccccc21,-5.4,0.4%,-7.1%,29.9µM*,-2.9%[57.1 µM]
SMILES,PI5P4Ka inh,USP2a block,USP1-UAF1 inh,PLK1 PBD block,WRN inhibitor
COC(=O)c1cc(NC(=O)Cc2ccc(OC)c(OC)c2)cc(C(=O)OC)c1,-24.3,1.9%,-4.9%,26.7µM*,-6.8%
O=C(N/N=C/c1ccc(N2CCOCC2)cc1)c1ccccc1OCCOc1ccccc1,?,0.1%,?,2.99µM*,-1.9%[57.1 µM]
O=C(Nc1ccccc1)Nc1ccc(O)c2ccccc12,-51.6*,·,?,?,1.3%
CCOC(=O)c1cc(S(=O)(=O)Nc2ccccc2OCC)[nH]n1,·,·,-8.7%,·,·
O=C1CSC(=S)N1/N=C/c1ccc(O)c(O)c1O,-95.3*,-1.1%,?,0.947µM*,10µM*
CCC(=O)NCC(=O)OCC(=O)c1ccccc1,-26.5,0.8%,0.6%,2.99µM*,7.4%
Cc1nn(C)c(C)c1C(C)NC(=O)c1cc(COc2ccc(F)c(F)c2)on1 (centres undefined),-1.6,-0.3%,-7.4%,26.7µM*,-3.3%
COC(=O)c1ccccc1-c1ccc(/C=C2\C(=O)N(c3ccccc3)N=C2c2ccccc2)o1,-1.5,1.1%,-18.9%,?,-2.2%
Cc1cccc(CNC(=O)c2ccc(NC(=O)C3=CSCCO3)cc2)c1,?,1.9%,-18.1%,26.7µM*,6.5%
Cc1ccccc1OC1=NS(=O)(=O)c2ccccc21,-28.3,0.3%,-4.6%,29.9µM*,-3.4%
Cc1ccccc1S(=O)(=O)N1[C@@H](c2ccc(Cl)cc2)C(C(=O)O)=CC[C@H]1c1ccc(Cl)cc1,5.7,-20.5%,-21.6%,29.9µM*,-1.8%
Oc1c(Br)cc(/C=N/n2c(-c3ccccc3)n[nH]c2=S)c(O)c1Br,-84.7*,0.0%,-22.6%,6.7µM*,?
O/N=C/c1ccccc1Oc1ccc(Cl)cc1,-21.5,-1.4%,-9.4%,8.44µM*,-0.8%
NC(=S)N/N=C/c1coc2c(ccc3ccccc32)c1=O,-14.8,4.7%,-8.4%,2.3%,-10.4%[11.6 µM]
Cc1cccc(N2CCN(C(=O)CN3CCSc4ccccc43)CC2C)c1 (centres undefined),·,·,-23.6%,·,·
COC(=O)c1cc2sccc2n1Cc1c(C)cc(C)cc1C,·,·,-18.2%,·,·
O=C1CSC(=Nc2ccc(Cl)cc2)N1Cc1ccco1,4.8,-3.5%,-23.1%,-4.0%,-5.4%
CN1CCN(c2ccc(S(=O)(=O)N3CCCCC3)cc2NC(=O)c2ccc3ccccc3c2)CC1,-2.7,-6.8%,-7.5%,-2.8%,-3.5%
CC(=O)Oc1oc(-c2ccccc2)nc1/C=N/c1ccccn1,·,0.2%,-21.8%,9.47µM*,-27.9%
C[C@@H]1CC=C[C@H]2[C@H]1C(=O)N(Cc1ccccc1)[C@H]2c1ccc2ccccc2c1,6.1,0.6%,-11.3%,?,-8.5%
N#C/C(=C\c1ccc(Cl)cc1)c1nc(-c2cc3ccccc3oc2=O)cs1,·,·,-11.4%,·,·
O=C(O)CCSc1ccc([N+](=O)[O-])cc1[N+](=O)[O-],-12.2,1.2%,-16.4%,11.9µM*,-18.1%
Cc1ccc2c(=O)cc(C(=O)NCCc3ccc(S(N)(=O)=O)cc3)oc2c1,-78.5*,2.2%,-21.4%,-21.8%,?
CCOC(=O)/C=C(\C)Sc1cc(=O)oc2ccccc12,-2.0,0.5%,-14.3%,-26.1%,-6.5%
